# In the supplement of paper PMC8728848:
# The sample as a whole holds a higher share of the strongest signals than the screen did.
# B1: SspB A3vp1 (Streptococcus gordonii), Q54186 (protein)
# chain: MTNEADYQAKLAAYQTELARVQKANADAKATYEKAVEDNKAKNAAIKAENEEIKQRNAVAKTDYEAKLAKYEADLAKYKKEFAAYTAALAEAESKKKQDGYLSEPRSQSLNFKSEPNAIRTIDSSVHQYGQQELDALVKSWGISPTNPDRKKSRAYSYFNAINSNNTYAKLVLEKDKPVDVTYTGLKNSSFNGKKISKVVYTYTLKETGFNDGTKMTMFASSDPTVTAWYNDYFTSTNINVKVKFYDEEGQLMNLTGGLVNFSSLNRGNGSGAIDKDAIESVRNFNGRYIPISGSSIKIHENNSAYADSSNAEKSLGARWNTSEWDTTSSPNNWYGAIVGEITQSEISFNMASSKSGNIWFAFNSNINAIGVPTKPVAPTAPTQPMYETEKPLEPAPVAPSYENEPTPPVKTPDQPEPSKPAAALEHHHHHH
# Columns and labels:
# Experiment in all cases: glycan array binding signal (z-score within array); higher = stronger binding
# Conditions in all cases: glycan notation: IUPAC condensed, linker removed
# [1] = target: Gal3S(b1-3)GalNAc
# How it was run: (§1)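 Glycan array binding is given as a within-array Z-score, which can be read as non-binding when negative. The arrays, 3228 of them, came from the Consortium for Functional Glycomics database and were retained only where the protein sequence was available. Z-scores were averaged across arrays of the same protein sequence at different concentrations or buffers and across linkers.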
# [2] = target: Gal3S6S(b1-4)GlcNAc
# How it was run: as §1
# [3] = target: Gal4S(b1-4)GlcNAc
# How it was run: as §1
# [4] = target: Gal6S(b1-4)GlcNAc
# How it was run: as §1
# [5] = target: GalNAc(b1-3)Gal
# How it was run: as §1
# [6] = target: GalNAc(b1-3)Gal(a1-6)Gal(b1-4)Glc
# How it was run: as §1
# [7] = target: GalNAc6S(b1-4)GlcNAc
# How it was run: as §1
# [8] = target: Glc(a1-4)Glc(a1-4)Glc(a1-4)Glc
# How it was run: as §1
# [9] = target: GlcA3S(b1-3)Gal(b1-4)GlcNAc(b1-2)Man
# How it was run: as §1
# [10] = target: GlcNAc(a1-3)Gal(b1-4)GlcNAc
# How it was run: as §1
# [11] = target: GlcNAc(a1-4)Gal(b1-4)GlcNAc
# How it was run: as §1
# [12] = target: GlcNAc(b1-2)[GlcNAc(b1-6)]Man(a1-6)[GlcNAc(b1-4)][GlcNAc(b1-2)Man(a1-3)]Man(b1-4)GlcNAc(b1-4)GlcNAc
# How it was run: as §1
# [13] = target: GlcNAc(b1-3)Fuc
# How it was run: as §1
# [14] = target: GlcNAc(b1-3)Gal(b1-4)GlcNAc(b1-3)Gal(b1-4)GlcNAc(b1-2)Man(a1-3)[GlcNAc(b1-3)Gal(b1-4)GlcNAc(b1-3)Gal(b1-4)GlcNAc(b1-2)Man(a1-6)]Man(b1-4)GlcNAc(b1-4)[Fuc(a1-6)]GlcNAc
# How it was run: as §1
# [15] = target: GlcNAc(b1-3)Gal(b1-4)GlcNAc(b1-3)Gal(b1-4)GlcNAc(b1-3)Gal(b1-4)GlcNAc(b1-2)[GlcNAc(b1-3)Gal(b1-4)GlcNAc(b1-3)Gal(b1-4)GlcNAc(b1-3)Gal(b1-4)GlcNAc(b1-6)]Man(a1-6)[GlcNAc(b1-3)Gal(b1-4)GlcNAc(b1-3)Gal(b1-4)GlcNAc(b1-3)Gal(b1-4)GlcNAc(b1-2)Man(a1-3)]Man(b1-4)GlcNAc(b1-4)[Fuc(a1-6)]GlcNAc
# How it was run: as §1
# [16] = target: Kdn(a2-3)Gal(b1-3)GlcNAc
# How it was run: as §1
# [17] = target: Man(a1-2)Man(a1-3)[Man(a1-2)Man(a1-6)]Man
# How it was run: as §1
# [18] = target: Neu5Ac(a2-3)Gal
# How it was run: as §1
# [19] = target: Neu5Ac(a2-3)Gal(b1-3)GalNAc6S
# How it was run: as §1
# [20] = target: Neu5Ac(a2-3)Gal(b1-4)GlcNAc(b1-2)Man
# How it was run: as §1
# [21] = target: Neu5Ac(a2-3)Gal(b1-4)GlcNAc(b1-3)Gal
# How it was run: as §1
# [22] = target: Neu5Ac(a2-3)Gal(b1-4)GlcNAc(b1-3)Gal(b1-4)GlcNAc(b1-2)Man(a1-3)[Neu5Ac(a2-3)Gal(b1-4)GlcNAc(b1-3)Gal(b1-4)GlcNAc(b1-2)Man(a1-6)]Man(b1-4)GlcNAc(b1-4)GlcNAc
# How it was run: as §1
# [23] = target: Neu5Ac(a2-3)Gal(b1-4)GlcNAc(b1-3)GalNAc
# How it was run: as §1
# [24] = target: Neu5Ac(a2-3)Gal(b1-4)GlcNAc6S
# How it was run: as §1
# [25] = target: Neu5Ac(a2-3)Gal(b1-4)[Fuc(a1-3)]GlcNAc(b1-6)[Neu5Ac(a2-3)Gal(b1-3)]GalNAc
# How it was run: as §1
# [26] = target: Neu5Ac(a2-6)Gal(b1-4)GlcNAc(b1-3)Gal(b1-4)GlcNAc(b1-3)Gal(b1-4)GlcNAc(b1-2)Man(a1-3)[Neu5Ac(a2-6)Gal(b1-4)GlcNAc(b1-3)Gal(b1-4)GlcNAc(b1-3)Gal(b1-4)GlcNAc(b1-2)Man(a1-6)]GalNAc
# How it was run: as §1
# [27] = target: Neu5Ac(a2-6)Gal(b1-4)GlcNAc6S
# How it was run: as §1
# [28] = target: Neu5Ac(a2-8)Neu5Ac
# How it was run: as §1
# [29] = target: Neu5Ac(a2-8)Neu5Ac(a2-3)Gal(b1-4)GlcNAc
# How it was run: as §1
# [30] = target: Neu5Ac(a2-8)Neu5Ac(a2-3)[GalNAc(b1-4)]Gal(b1-4)Glc
# How it was run: as §1
binder,measurement,setting,value
B1,glycan array binding signal (z-score),[1],0.06
same,glycan array binding signal (z-score),[2],-0.52
same,glycan array binding signal (z-score),[3],0.061
same,glycan array binding signal (z-score),[4],-0.624
same,glycan array binding signal (z-score),[5],0.001
same,glycan array binding signal (z-score),[6],0.652
same,glycan array binding signal (z-score),[7],-0.623
same,glycan array binding signal (z-score),[8],-0.964
same,glycan array binding signal (z-score),[9],-1.19
same,glycan array binding signal (z-score),[10],-0.25
same,glycan array binding signal (z-score),[11],-0.84
same,glycan array binding signal (z-score),[12],-0.233
same,glycan array binding signal (z-score),[13],-0.426
same,glycan array binding signal (z-score),[14],1.62
same,glycan array binding signal (z-score),[15],-0.133
same,glycan array binding signal (z-score),[16],-0.933
same,glycan array binding signal (z-score),[17],-0.889
same,glycan array binding signal (z-score),[18],-0.167
same,glycan array binding signal (z-score),[19],-0.287
same,glycan array binding signal (z-score),[20],1.88
same,glycan array binding signal (z-score),[21],-0.803
same,glycan array binding signal (z-score),[22],3.69
same,glycan array binding signal (z-score),[23],-0.47
same,glycan array binding signal (z-score),[24],-0.678
same,glycan array binding signal (z-score),[25],5.21
same,glycan array binding signal (z-score),[26],1.36
same,glycan array binding signal (z-score),[27],-0.165
same,glycan array binding signal (z-score),[28],-0.582
same,glycan array binding signal (z-score),[29],-1.25
same,glycan array binding signal (z-score),[30],-0.166
